# Experimental data published in PubChem BioAssay (EPA / NIEHS).
# Calls of active or inactive are those of the source. Rule for the calls: active = hit-call score of the fitted dose curve at least 0.9, where 1 is the maximum; inactive = score below 0.9.
# Experiment: Tanguay_ZF_120hpf_MO24: Oregon State University Tanguay Lab 24 Hour Post-fertilization zebrafish Assay for Mortality (AID 2284389)
# How it was run: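 Dechorionated wild-type zebrafish embryos, 1 per well, statically exposed from 6 hpf at 28C, 0.64% DMSO final. Mortality scored as binary present/absent at 24 hpf by brightfield microscopy, relative to DMSO.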
SMILES,outcome,AC50
NC(=O)C(F)(F)C(F)(F)F,inactive,
O=C(O)C(F)(F)OC(F)(F)C(F)(F)OC(F)(F)C(=O)O,inactive,
O=C(O)C(F)(OC(F)(F)C(F)(F)C(F)(F)F)C(F)(F)F (centres undefined),inactive,
FC(F)(F)C(F)(C(F)(F)F)C(F)(F)C(F)(F)CC1CO1 (centres undefined),inactive,
O=C(O)C(F)(F)OC(F)(F)C(F)(F)OC(F)(F)F,inactive,
COC(=O)C(F)(F)C(F)(F)OC(F)(C(F)(F)F)C(F)(F)OC(F)=C(F)F (centres undefined),,21.4 µM (active)
OCC(F)(F)OC(F)(F)C(F)(F)OC(F)(F)CO,inactive,
OCC(F)(F)OC(F)(F)C(F)(F)OC(F)(F)C(F)(F)OC(F)(F)CO,,64.9 µM (active)
OCC(F)(F)OC(F)(F)C(F)(F)OC(F)(F)C(F)(F)OC(F)(F)F,inactive,
O=C(O)C=CC(F)(C(F)(F)F)C(F)(F)F,inactive,
O=S(=O)(F)C(F)(F)C(F)(F)C(F)(F)C(F)(F)C(F)(F)C(F)(F)C(F)(F)C(F)(F)F,inactive,
CC(O)C(F)(F)C(F)(F)F (centres undefined),inactive,
O=C(O)C(F)(F)C(F)(F)C(=O)O,inactive,
C=CC(=O)OCC(F)(F)C(F)F,inactive,
